Among the test systems are PLK2; PLK3; PLK4; PRKCD; PRKCE; PRKCH; PRKCI; PRKCQ; PRKD1; PRKD2; PRKD3; PRKG1; PRKG2; PRKX; PRP4; QSK; RAF1; RET.
Common to all, as to conditions: concentration: 1 μM, replicates: in singlicate; n = 1
Another assay deals with T1, PRKR.
T1 construct: gene EIF2AK2

The next assay deals with T2, PYK2.
T2 construct: gene PTK2B
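Also: KINOMEscan kinase panel screen.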

For `CC(C)c1nc(-c2cccc(NS(=O)(=O)c3c(F)cccc3F)c2F)c(-c2ccnc(Nc3ccc(N4CCOCC4)nc3)n2)s1` [GSK2008607], the “%Inh” value in the assay on PLK2 turned out to be 0%; in the assay on PLK3 it was 4%; in the assay on PLK4 it was 100%; in the assay with PRKCD it was 0%; in the assay on PRKCE, 0%; with PRKCH it was 22%. For the same molecule, the “%Inh” value came to 36% in the assay on PRKCI; 18% with PRKCQ; 93.8% with PRKD1; 99.2% in the assay on PRKD2; 100% in the assay with PRKD3; 0% with PRKG1. The “%Inh” value in the assay on PRKG2 worked out at 0%; in the assay on PRKR, 29%; in the assay on PRKX, 0%; with PRP4 it was 0%; in the assay on PYK2, 3%; with QSK, 90.5%. Also, the “%Inh” value with RAF1 was 100%; in the assay with RET, 99.7%.

`CC(=O)Nc1nc2cnc(Nc3cc(NC(=O)c4cccc(C5(C#N)CC5)c4Cl)ccc3C)nc2s1`: the “%Inh” value in the assay on PLK2 was 4%; in the assay with PLK3 it was 0%; in the assay on PLK4 it was 0%; with PRKCD it was 29%; in the assay with PRKCE, 0%; with PRKCH, 0%. Further, the “%Inh” value with PRKCI was found to be 0%; in the assay with PRKCQ, 39%; in the assay with PRKD1, 0%; with PRKD2, 4%; with PRKD3 it was 0%; with PRKG1, 0%. In addition, the “%Inh” value turned out to be 0% with PRKG2; 0% in the assay with PRKR; 19% in the assay on PRKX; 6% with PRP4; 20% in the assay on PYK2; 0% in the assay with QSK. Moreover, the “%Inh” value stood at 99.2% in the assay on RAF1 and 99.6% in the assay with RET.

As for `Cl.Cl.NCC(NCc1ccc(-c2ccnc3[nH]ccc23)s1)c1ccccc1` (centres unmarked) [GSK1321565], the “%Inh” value was 5% with PLK2; 0% in the assay on PLK3; 49% in the assay on PLK4; 91.1% in the assay with PRKCD; 84% in the assay on PRKCE; 85% in the assay on PRKCH. Moreover, the “%Inh” value in the assay with PRKCI was 0%; with PRKCQ it was 55%; in the assay with PRKD1, 0%; in the assay on PRKD2, 21%; with PRKD3, 56%; in the assay on PRKG1 it was 97.1%. The “%Inh” value in the assay with PRKG2 is listed as 97.8%; with PRKR it was 0%; in the assay on PRKX it was 94.2%; with PRP4 it was 86%; with PYK2, 9%; in the assay on QSK, 0%. The “%Inh” value is listed as 2% in the assay with RAF1 and 49% in the assay with RET.

With `COc1ccc(Nc2nccc(N3CCC(NC(=O)Nc4cccc(OC)c4)C3)n2)cc1` (centres unmarked) [GSK1379742], the “%Inh” value was determined as 0% with PLK2; 0% in the assay on PLK3; 0% in the assay on PLK4; 1% in the assay on PRKCD; 0% with PRKCE; 5% in the assay on PRKCH. Further, the “%Inh” value in the assay on PRKCI came out at 0%; in the assay with PRKCQ, 0%; with PRKD1, 3%; in the assay with PRKD2 it was 0%; in the assay with PRKD3, 0%; in the assay on PRKG1 it was 0%. In addition, the “%Inh” value with PRKG2 is given as 0%; with PRKR, 0%; with PRKX, 15%; in the assay with PRP4, 12%; in the assay with PYK2, 5%; in the assay on QSK, 6%. The “%Inh” value with RAF1 turned out to be 3%; in the assay on RET, 7%.

In the case of `COc1cccc(NC(=O)NC2CCN(c3ccnc(Nc4cc(OC)c(OC)c(OC)c4)n3)C2)c1` (centres unmarked) [GSK1379763], the “%Inh” value with PLK2 amounted to 0%; in the assay with PLK3, 12%; in the assay on PLK4, 48%; with PRKCD it was 0%; in the assay with PRKCE it was 14%; with PRKCH it was 0%. Also, the “%Inh” value in the assay with PRKCI, in the assay on PRKCQ, with PRKD1, with PRKD2, with PRKD3 and with PRKG1 was 0% throughout. Further, the “%Inh” value in the assay with PRKG2 is on record as 0%; in the assay on PRKR it was 6%; with PRKX, 28%; with PRP4 it was 26%; with PYK2 it was 4%; in the assay with QSK it was 0%. Moreover, the “%Inh” value in the assay on RAF1 was found to be 7%; with RET, 16%.

Turning to `O=C(O)C(F)(F)F.O=C(O)C(F)(F)F.O=c1[nH]ccc2nc(N[C@@H]3CCCNC3)nc(Nc3ccc(S(=O)(=O)N4CCOCC4)cc3)c12` [GSK2177277], the “%Inh” value with PLK2 is given as 10%; in the assay with PLK3, 0%; in the assay with PLK4, 98.7%; in the assay with PRKCD, 99.8%; with PRKCE it was 99.9%; in the assay on PRKCH, 99%. For the same molecule, the “%Inh” value was 95.3% in the assay on PRKCI; 99.2% in the assay on PRKCQ; 94.8% in the assay with PRKD1; 99.1% with PRKD2; 100% in the assay on PRKD3; 66% in the assay with PRKG1. Besides, the “%Inh” value in the assay on PRKG2 is on record as 96.5%; in the assay on PRKR it was 86%; with PRKX, 94.6%; in the assay on PRP4 it was 92.9%; in the assay on PYK2 it was 98.9%; with QSK, 85%. Further, the “%Inh” value with RAF1 worked out at 0%; in the assay with RET, 99.9%.

In the case of `CN(c1ccc(NC(=O)Nc2cc(C(F)(F)F)ccc2F)cc1)c1ccnc(Nc2ccc(S(N)(=O)=O)cc2)n1` [GW809893], the “%Inh” value is given as 54% in the assay on PLK2; 56% in the assay with PLK3; 97.6% in the assay on PLK4; 0% in the assay with PRKCD; 0% in the assay on PRKCE; 0% in the assay with PRKCH. Besides, the “%Inh” value in the assay on PRKCI is on record as 29%; with PRKCQ, 9%; in the assay on PRKD1 it was 0%; in the assay on PRKD2 it was 10%; with PRKD3, 0%; with PRKG1 it was 16%. Besides, the “%Inh” value in the assay on PRKG2 was 17%; with PRKR it was 3%; in the assay on PRKX it was 0%; with PRP4, 14%; in the assay with PYK2, 94.8%; in the assay with QSK, 25%. Besides, the “%Inh” value in the assay with RAF1 was determined as 88%; in the assay with RET it was 100%.

With `COc1cc(Nc2nccc(-c3c(-c4cccc(NC(=O)c5c(F)cccc5F)c4)nn4ncccc34)n2)cc(OC)c1OC` [GSK327238], the “%Inh” value worked out at 68% with PLK2; 92.7% in the assay on PLK3; 44% in the assay with PLK4; 79% in the assay with PRKCD; 14% in the assay on PRKCE; 67% in the assay with PRKCH. Further, the “%Inh” value in the assay on PRKCI amounted to 9%; in the assay with PRKCQ, 90.2%; in the assay on PRKD1, 6%; with PRKD2, 14%; with PRKD3, 0%; with PRKG1 it was 24%. In addition, the “%Inh” value was determined as 15% in the assay on PRKG2; 22% in the assay on PRKR; 0% in the assay with PRKX; 0% with PRP4; 72% with PYK2; 17% in the assay with QSK. Also, the “%Inh” value in the assay on RAF1 is 97.2%; in the assay with RET, 99.7%.

Regarding `Nc1n[nH]c2cnc(-c3ccccc3)cc12` [SB-642124], the “%Inh” value in the assay on PLK2 is recorded as 49%; with PLK3 it was 43%; in the assay with PLK4, 1%; in the assay with PRKCD, 17%; in the assay with PRKCE it was 24%; in the assay on PRKCH, 38%. Besides, the “%Inh” value in the assay with PRKCI came out at 4%; with PRKCQ, 45%; with PRKD1 it was 5%; in the assay on PRKD2 it was 4%; with PRKD3, 0%; in the assay with PRKG1, 0%. The “%Inh” value worked out at 0% with PRKG2; 0% in the assay on PRKR; 19% in the assay on PRKX; 18% in the assay on PRP4; 5% with PYK2; 0% in the assay with QSK. Besides, the “%Inh” value stood at 11% with RAF1 and 0% in the assay on RET.

Take `c1ccc(-c2cnc3nccnn23)cc1` [AH20685]: the “%Inh” value with PLK2 turned out to be 0%; with PLK3, 0%; in the assay on PLK4, 0%; in the assay on PRKCD, 0%; with PRKCE it was 0%; in the assay with PRKCH, 4%. In addition, the “%Inh” value in the assay with PRKCI is on record as 3%; in the assay on PRKCQ, 0%; in the assay on PRKD1 it was 0%; in the assay with PRKD2, 0%; with PRKD3, 0%; in the assay on PRKG1 it was 14%. The “%Inh” value came to 0% with PRKG2; 0% with PRKR; 6% in the assay on PRKX; 6% with PRP4; 0% with PYK2; 0% in the assay on QSK. Besides, the “%Inh” value stood at 7% in the assay on RAF1 and 0% with RET.

Values taken from PMC5540273 (PLoS ONE, 2017).
